The text below walks through data of PubChem BioAssay.

Calls of active or inactive are those of the source.

The test system of experiment [1] is Human papillomavirus type 1a protein E7 (residues 44-93). In words: small molecules binding HPV E7 44-93 – biochemical, small-molecule microarray, residues 44-93, 635 nm fluorescence, primary screen (AID 1108).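 Further: E7 fragment applied at 1 µg/mL in TBST for 1 h at 4 C; score combines spot fluorescence with its signal to noise ratio.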 Conditions: fluorescence 635 nm, higher = more signal.
A short description of experiment [2]: hepatitis C replication reporter changes, two-sided – Huh7 cells, luciferase reporter, HCV replication inhibitor project, primary screen (AID 1109).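 Further: huh7 hepatoma cells harbouring a luciferase neomycin HCV replicon reporter; luciferase luminescence as measure of HCV replicon replication; test concentration not given here.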 Conditions: Huh7 HCV replicon luciferase reporter, 48 h; higher = more signal. For orientation: A reporter such as luciferase makes a cellular process visible.
In experiment [3] the target is Left-right determination factor 2 (Homo sapiens) (UniProt O00292). In words: small molecules binding LEFTY2 protein – biochemical, small-molecule microarray, 635 nm fluorescence scan, primary screen (AID 1110). Conditions: higher = more signal.
Sequence of Left-right determination factor 2 (Homo sapiens) (O00292 whole entry, looked up): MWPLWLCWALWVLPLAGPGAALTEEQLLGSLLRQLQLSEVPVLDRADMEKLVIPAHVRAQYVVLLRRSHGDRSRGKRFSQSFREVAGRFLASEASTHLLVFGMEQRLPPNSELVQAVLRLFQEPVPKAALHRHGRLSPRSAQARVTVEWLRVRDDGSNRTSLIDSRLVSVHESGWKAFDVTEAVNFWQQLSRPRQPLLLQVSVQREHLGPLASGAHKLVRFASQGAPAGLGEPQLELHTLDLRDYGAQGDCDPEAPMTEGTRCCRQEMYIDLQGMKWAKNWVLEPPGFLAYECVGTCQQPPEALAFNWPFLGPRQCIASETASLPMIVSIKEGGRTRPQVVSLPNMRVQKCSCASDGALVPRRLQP
Experiment [4] addresses Calmodulin-1 (Homo sapiens) (UniProt P0DP23). Briefly: small molecules binding calmodulin-1 with EGTA – biochemical, small-molecule microarray, Cy5-labelled CALM1, profiling panel (AID 1111).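 Further: labelled calmodulin applied in Tris saline Tween buffer holding calcium plus EGTA and DTT.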 The settings on record: Cy5-CALM1 binding fluorescence, higher = more signal.
For experiment [5] the target is unchanged. In words: small molecules binding Ca-loaded calmodulin-1 – biochemical, small-molecule microarray, Cy5-labelled CALM1, plus calcium, artefact control for SMM control-protein annotation, profiling panel (AID 1112).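 Further: score merges spot fluorescence with signal to noise from triplicate slides.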 The settings on record: Cy5-CALM1 binding fluorescence, higher = more signal.
Experiment [6] in a line: probe aWnt5a binding to arrayed compounds – biochemical, biotinylated probe, 635/667 nm fluorescence, primary screen (AID 1113).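 Further: score merges 667 nm fluorescence intensity with signal-to-noise per printed feature.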 The settings on record: small-molecule microarray, higher = more signal.
The nature of experiment [7]: probe aShh binding to arrayed compounds – biochemical, biotinylated probe, 635/667 nm fluorescence, primary screen (AID 1114).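 Further: probe is biotin-labelled aShh protein from a stem cell growth factor screen; measures binding of labelled protein to compounds printed on the slide; score merges feature fluorescence at 667 nm with signal-to-noise.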 The settings on record: small-molecule microarray, higher = more signal.
Experiment [8] can be described thus: probe aNog binding to arrayed compounds – biochemical, biotinylated probe, 635/667 nm fluorescence, primary screen (AID 1115).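 Further: probe is biotinylated aNog protein used at 0.15 µg/mL for 1 h at 4 C; z-score combines 667 nm fluorescence of each spot with its signal to noise.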 Conditions: small-molecule microarray, higher = more signal.
Experiment [9] concerns the target Torsin-1A-interacting protein 1 (Homo sapiens) (UniProt Q5JTV8). In words: compound microarray binding of lysate hLAP1 – cell lysate, small-molecule microarray, COS7 lysate, 635/667 nm fluorescence, primary screen (AID 1116). The settings on record: 635 nm fluorescence, higher = more signal.
Experiment [10] has as its target Alpha-bungarotoxin (Bungarus multicinctus) (UniProt P60615). In words: compounds binding labelled alpha-BTX control protein – biochemical, small-molecule microarray, Alexa647 label, 635/667 nm fluorescence, artefact control for SMM control protein annotation, profiling panel (AID 1117). Conditions: alpha-BTX-A647 binding fluorescence, higher = more signal.
The target of experiment [11] is Albumin (Bos taurus) (UniProt P02769). Briefly: compounds binding labelled BSA control protein – biochemical, small-molecule microarray, Alexa647 label, 635/667 nm fluorescence, artefact control for SMM control protein annotation, profiling panel (AID 1118).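 Further: score merges 667 nm emission intensity and signal-to-noise per printed compound spot.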 The settings on record: BSA-A647 binding, fluorescence 635 nm, higher = more signal.
Sequence of Albumin (Bos taurus) (P02769 whole entry, looked up): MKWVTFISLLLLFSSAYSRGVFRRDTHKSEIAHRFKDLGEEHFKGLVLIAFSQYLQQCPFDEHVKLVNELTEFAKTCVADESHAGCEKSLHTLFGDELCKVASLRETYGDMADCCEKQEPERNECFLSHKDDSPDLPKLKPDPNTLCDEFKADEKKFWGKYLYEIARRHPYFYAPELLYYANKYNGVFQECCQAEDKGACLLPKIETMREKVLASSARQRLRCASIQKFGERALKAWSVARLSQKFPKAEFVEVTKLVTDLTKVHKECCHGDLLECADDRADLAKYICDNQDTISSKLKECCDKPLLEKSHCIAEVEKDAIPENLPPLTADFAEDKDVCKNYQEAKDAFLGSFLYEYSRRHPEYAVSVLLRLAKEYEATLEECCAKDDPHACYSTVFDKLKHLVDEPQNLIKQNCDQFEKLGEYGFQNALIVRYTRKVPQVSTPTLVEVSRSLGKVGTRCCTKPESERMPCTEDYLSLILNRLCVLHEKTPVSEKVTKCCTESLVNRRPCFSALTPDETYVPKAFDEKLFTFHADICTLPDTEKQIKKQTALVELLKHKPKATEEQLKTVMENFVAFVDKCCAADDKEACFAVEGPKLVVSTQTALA
Experiment [12] can be described thus: probe aXIP binding to arrayed compounds – biochemical, NeuroSMM set, 635/667 nm fluorescence, primary screen (AID 1119).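 Further: probe is the protein aXip251-270 applied at 1 µg/mL to compound-printed slides; binding of probe to printed compounds measured as 667 nm fluorescence plus signal to noise.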 Conditions: small-molecule microarray, higher = more signal, called active from +8 up or from −8 down.
Experiment [13] can be described thus: probe aNOTCH3 binding on compound microarray – biochemical, small-molecule microarray, 635/667 nm fluorescence, primary screen (AID 1120).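 Further: probe is a biotin-tagged antibody raised against NOTCH3 rather than NOTCH3 protein; score merges spot fluorescence near 667 nm with spot signal to noise.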 The settings on record: higher = more signal.
The nature of experiment [14]: probe aNOTCH2 binding on compound microarray – biochemical, small-molecule microarray, 635/667 nm fluorescence, primary screen (AID 1121).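 Further: score merges feature fluorescence read at 667 nm with its signal to noise.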 Conditions: higher = more signal.
Experiment [15] concerns the target Carbonic anhydrase 2 (Homo sapiens) (UniProt P00918). Briefly: compounds binding carbonic anhydrase 2 – biochemical, small-molecule microarray, Alexa647-labelled CAII, profiling panel (AID 1122). The settings on record: CAII-A647 binding fluorescence, higher = more signal.
Experiment [16] in a line: COS7 lysate on small-molecule microarray, probe aHis, 635 nm (AID 1123).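 Further: z-score combines 667nm fluorescence intensity with signal-to-noise per printed compound spot.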 Conditions: COS7 cell lysate, fluorescence, higher = more signal.
Experiment [17] is described as follows: probe aLAP1 signal on lysate-treated microarray – cell lysate, small-molecule microarray, COS7 lysate, primary screen (AID 1124).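 Further: lysate comes from COS7 cells expressing LAP1 and is applied at 0.3 µg/mL; score merges spot fluorescence near 667 nm with signal-to-noise over triplicate slides.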 Conditions: probe aLAP1, fluorescence, higher = more signal.
In experiment [18] the test system is Sam68 (KHDRBS1). Briefly: compounds binding KHDRBS1 protein – biochemical, small-molecule microarray, 635 nm fluorescence, primary screen (AID 1125).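 Further: score merges 667 nm channel intensity with signal to noise over triplicate slides.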 The settings on record: higher = more signal.
Experiment [19] deals with Chordin-like protein 2 (CHRDL2). Briefly: compounds binding chordin-like 2 – biochemical, small-molecule microarray, 635 nm fluorescence, primary screen (AID 1126).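 Further: printed compound slides probed with Chrdl2 protein at 4 µg/mL for 1 h at 4 C; score merges 667 nm emission intensity with signal to noise over three replicate slides.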 Conditions: fluorescence 635 nm, higher = more signal.
The target of experiment [20] is Concanavalin-A (Canavalia ensiformis) (UniProt P02866). Briefly: compounds binding concanavalin A lectin – biochemical, small-molecule microarray, Alexa647 label, 635 nm, artefact control for SMM control protein annotation, primary screen (AID 1127).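 Further: z combines 667 nm emission intensity with signal-to-noise across three replicate slides.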 Conditions: ConA-A647 binding fluorescence, higher = more signal.
Sequence of Concanavalin-A (Canavalia ensiformis) (P02866 whole entry, looked up): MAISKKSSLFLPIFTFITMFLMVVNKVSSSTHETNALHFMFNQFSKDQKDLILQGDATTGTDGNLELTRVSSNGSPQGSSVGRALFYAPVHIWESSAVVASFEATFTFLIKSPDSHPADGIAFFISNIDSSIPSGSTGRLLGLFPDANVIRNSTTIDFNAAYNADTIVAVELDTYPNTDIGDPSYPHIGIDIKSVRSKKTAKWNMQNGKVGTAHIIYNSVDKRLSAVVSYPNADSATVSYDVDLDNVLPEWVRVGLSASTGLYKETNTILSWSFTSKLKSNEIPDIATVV

Sequence of Torsin-1A-interacting protein 1 (Homo sapiens) (Q5JTV8 whole entry, looked up): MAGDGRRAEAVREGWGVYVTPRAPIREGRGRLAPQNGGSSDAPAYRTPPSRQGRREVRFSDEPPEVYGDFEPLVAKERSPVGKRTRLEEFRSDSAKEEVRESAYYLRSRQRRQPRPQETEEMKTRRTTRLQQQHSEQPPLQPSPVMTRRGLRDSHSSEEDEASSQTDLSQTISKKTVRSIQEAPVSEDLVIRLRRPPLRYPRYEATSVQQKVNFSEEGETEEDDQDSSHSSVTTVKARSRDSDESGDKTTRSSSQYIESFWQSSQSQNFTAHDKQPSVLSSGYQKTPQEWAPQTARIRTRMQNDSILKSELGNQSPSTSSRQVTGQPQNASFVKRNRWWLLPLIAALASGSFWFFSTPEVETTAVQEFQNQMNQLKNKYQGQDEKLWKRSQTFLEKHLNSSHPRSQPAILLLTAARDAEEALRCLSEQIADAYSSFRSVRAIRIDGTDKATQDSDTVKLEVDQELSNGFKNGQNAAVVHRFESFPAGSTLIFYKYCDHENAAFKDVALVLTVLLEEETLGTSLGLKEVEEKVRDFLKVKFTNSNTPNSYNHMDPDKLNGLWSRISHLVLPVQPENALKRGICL
Sequence of Alpha-bungarotoxin (Bungarus multicinctus) (P60615 whole entry, looked up): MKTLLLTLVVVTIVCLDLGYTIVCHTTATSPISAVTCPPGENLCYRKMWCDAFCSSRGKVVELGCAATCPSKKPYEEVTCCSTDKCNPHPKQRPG

`COCC(=C=CC[C@H](O)c1ccc(OCCO)cc1)C[C@H](O)COCc1ccccc1`: the composite z-score was 0.486 in experiment [1]; 0.32 in [3]; -0.0904 in experiment [4]; -0.847 in experiment [5]; -0.0718 in experiment [6]; -0.279 in [7]. Also, the composite z-score was -0.302 in experiment [8]; 1.52 in [9]; 0.439 in experiment [10]; 0.589 in experiment [11]; -0.123 in experiment [13]; -0.14 in experiment [14]. For the same compound, the composite z-score in experiment [15] stood at 0.561; in experiment [16] it was 1.07; in [17] it was 0.476; in experiment [18] it was 0.703; in experiment [19], 0.538; in [20] it was 0.654. The z-score in [2] is -0.313. Also, the composite Z-score in experiment [12] was 0.0082 (inactive).

With `COc1cc(OC)c(C(O)C2C=CC3C(=O)N(c4ccccc4)C(=O)C3N2Nc2ccc(C#N)cc2)cc1Br` (stereo not given), the composite z-score is 1.36 in [1]; 0.0166 in experiment [3]; 2.19 in experiment [4]; 0.992 in experiment [5]; 0.471 in experiment [6]; 0.196 in experiment [7]. For the same compound, the composite z-score in experiment [8] is 0.81; in [9] it was 2.18; in [10], 2.42; in [11], 1.01; in experiment [13], 0.334; in experiment [14] it was 0.401. The composite z-score is 0.849 in [15]; 2.49 in experiment [16]; 1.41 in [17]; 1.15 in [18]; 0.355 in experiment [19]; 1.04 in experiment [20]. The compound also yielded a z-score in experiment [2] of -0.519. Moreover, in experiment [12], the composite Z-score was 1.5 (inactive).

On to `COC(=O)C[C@H]1O[C@]2(C(=O)N(C)c3ccccc32)[C@@H](C)[C@@H]1[Si](C)(C)c1ccc(C)cc1`, for which the composite z-score in experiment [1] is 1.15; in [3] it was 0.375; in experiment [4] it was 0.196; in experiment [5], -0.0787; in experiment [6], -0.136; in experiment [7], -0.393. In addition, the composite z-score in experiment [8] is -0.121; in [9], 0.346; in [10], 0.638; in experiment [11] it was 0.683; in [13], -0.113; in experiment [14], -0.117. Moreover, the composite z-score in experiment [15] was determined as 0.0614; in experiment [16], 0.311; in experiment [17], 0.218; in experiment [18], 1.16; in [19], 0.0565; in experiment [20], 0.379. Further, the z-score in experiment [2] is -2.92. Besides, in experiment [12], the composite Z-score is 0.397 (inactive).

For the compound `CCOC(=O)C[C@H]1[C@H](OC(=O)c2ccc(-c3ccccc3)cc2)[C@@H](NC(=O)C2CCCCC2)c2cc(OCCCO)ccc2N1C(=O)c1ccccc1`, the composite z-score in [1] is 0.959; in [3], 0.365; in experiment [4], 0.413; in experiment [5], -0.0071; in experiment [6] it was -0.0822; in [7] it was -0.123. Further, the composite z-score in experiment [8] was -0.232; in experiment [9], -0.241; in experiment [10] it was 0.0785; in experiment [11], 0.236; in [13], 0.172; in experiment [14], -0.152. For the same compound, the composite z-score turned out to be 0.0455 in experiment [15]; 0.92 in experiment [16]; 0.0846 in experiment [17]; 0.957 in experiment [18]; 0.372 in experiment [19]; 0.949 in [20]. For the same compound, the z-score in experiment [2] is -1.84. Besides, in experiment [12], the composite Z-score is -0.6 (inactive).

For `O=C1C[C@@](C(=O)NCC(F)(F)F)(c2ccc([N+](=O)[O-])cc2)[C@@H](c2ccc(CO)cc2)N1C1CCCCC1`, the composite z-score in [1] was 1.04; in experiment [3], 0.301; in experiment [4], 0.769; in [5] it was -0.088; in experiment [6] it was -0.006; in [7] it was 0.0898. Besides, the composite z-score came out at 0.0807 in experiment [8]; 1.9 in [9]; 1.8 in experiment [10]; 0.52 in experiment [11]; 0.0488 in experiment [13]; 0.0257 in [14]. Further, the composite z-score amounted to 0.685 in experiment [15]; 3.17 in experiment [16]; 1.21 in experiment [17]; 1.29 in [18]; 0.489 in experiment [19]; 1.15 in [20]. For the same compound, in [2], the z-score is -1.4. For the same compound, the composite Z-score in [12] was 0.391 (inactive).
